Among the data in PubChem BioAssay (EPA / NIEHS) are outcome and AC50 values, retold here.

Experiment [1] can be described thus: ATG_AP_2_CIS: Attagene CIS-FACTORIAL HepG2 Assay for human Activator Protein 2 (AP-2) (AID 2282932). Particulars: HepG2 AP-2 cis-reporter, Attagene transcription factor profiling; actives raise or lower the signal. The essentials:
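Assay in transfected HepG2 with promoter-regulated reporters, 24 h incubation after dosing. Signal is reporter mRNA fluorescence (RT-PCR, capillary electrophoresis), analysed for both increases and decreases relative to DMSO controls.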

Experiment [2] deals with Transcription factor E2F1 (Homo sapiens) (UniProt Q01094). Briefly: ATG_E2F_CIS: Attagene CIS-FACTORIAL HepG2 Assay for human E2F Transcription Factor 1 (AID 2282935). As to conditions: HepG2 Attagene cis-reporter, E2F reporter RNA transcripts; actives raise or lower the signal. The essentials: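 In this cis-factorial format, endogenous factor activity drives transfected reporters in HepG2; transcripts collected at 24 h are quantified by fluorescence after RT-PCR and capillary separation.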
Chain of Transcription factor E2F1 (Homo sapiens) (Q01094 whole entry, looked up): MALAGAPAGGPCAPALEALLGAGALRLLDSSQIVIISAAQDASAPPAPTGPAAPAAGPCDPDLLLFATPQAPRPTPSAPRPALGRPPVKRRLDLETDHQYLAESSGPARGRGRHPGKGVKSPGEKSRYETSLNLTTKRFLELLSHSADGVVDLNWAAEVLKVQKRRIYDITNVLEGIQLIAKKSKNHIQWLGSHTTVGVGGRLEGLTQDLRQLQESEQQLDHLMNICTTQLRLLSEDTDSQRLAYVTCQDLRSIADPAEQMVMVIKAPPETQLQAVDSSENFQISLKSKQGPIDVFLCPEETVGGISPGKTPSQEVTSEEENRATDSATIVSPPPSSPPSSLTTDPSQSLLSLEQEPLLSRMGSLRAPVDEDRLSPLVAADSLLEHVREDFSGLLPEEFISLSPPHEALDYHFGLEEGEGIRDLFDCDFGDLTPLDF

Experiment [3] can be described thus: ATG_M_61_CIS: Attagene CIS-FACTORIAL HepG2 Assay for M61 Transcription Factor (Internal Marker) (AID 2282937). Particulars: HepG2 Attagene CIS-FACTORIAL M61 internal marker reporter; actives raise or lower the signal. The essentials: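 Readout is reporter mRNA by RT-PCR, fluorescent primer extension and capillary electrophoresis, with gain or loss fitted relative to DMSO. Transfected HepG2 cells carrying endogenous-TF-driven cis reporters were exposed to chemicals for 24 hours.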

Experiment [4] is described as follows: ATG_EGR_CIS: Attagene CIS-FACTORIAL HepG2 Assay for human Early Growth Response 1 (EGR1) (AID 2282938). As to conditions: HepG2 Attagene CIS-FACTORIAL EGR reporter mRNA; actives raise or lower the signal. In a few lines:
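After 24 h compound exposure, RNA from reporter-transfected HepG2 cells was reverse-transcribed, PCR-amplified, fluorescently labelled and resolved by capillary electrophoresis. EGR1 reporter transcript changes, up or down, were fitted against DMSO, reflecting endogenous transcription-factor activity.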

A short description of experiment [5]: ATG_Ets_CIS: Attagene CIS-FACTORIAL HepG2 Assay for human Erythroblast Transformation Specific (ETS) (AID 2282941). As to conditions: HepG2 ETS cis-reporter transcription, actives raise or lower the signal. In a few lines:
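Endogenous transcription factor activity read as reporter mRNA via RT-PCR and capillary electrophoresis, with gain or loss fitted bidirectionally against DMSO. Human HepG2 liver cells, transiently transfected CIS reporter constructs, 24 h exposure.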

Experiment [6] has as its target Hepatocyte nuclear factor 3-beta (Homo sapiens) (UniProt Q9Y261). Nature of the experiment: ATG_FoxA2_CIS: Attagene CIS-FACTORIAL HepG2 Assay for human Forkhead box A2 (FOXA2) (AID 2282942). Particulars: HepG2 cis-reporter transcription factor activity, 24 h; actives raise or lower the signal. In a few lines: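 Endogenous transcription factor activity is captured via cis-element-driven reporter transcripts in transfected HepG2. Total RNA taken at 24 h post-dosing; labelled RT-PCR products resolved by capillary electrophoresis. Gain or loss fitted versus DMSO.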

Experiment [7] in a line: ATG_FoxO_CIS: Attagene CIS-FACTORIAL HepG2 Assay for human Forkhead box O (FoxO) (AID 2282943). As to conditions: HepG2 Attagene cis-reporter, FoxO element, mRNA; actives raise or lower the signal. In a few lines:
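24 h chemical exposure, HepG2 with transient cis-MRTU transfection. RNA extraction, oligo(dT) RT, reporter-specific PCR, primer-extension labelling, HpaI digestion, CE fragment analysis; bidirectional fit, DMSO baseline.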

Experiment [8] addresses Hypoxia-inducible factor 1-alpha (Homo sapiens) (UniProt Q16665). Briefly: ATG_HIF1a_CIS: Attagene CIS-FACTORIAL HepG2 Assay for human Hypoxia Inducible Factor 1 (HIF1A) (AID 2282951). As to conditions: HepG2 Attagene cis-factorial HIF1a reporter transcription; actives raise or lower the signal. The essentials: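 Activity is fitted in both directions relative to DMSO. Reporter transcripts are read by RT-PCR, fluorescent primer extension and capillary electrophoresis after 24 h chemical treatment. The cells are HepG2 carrying transiently transfected cis-element-driven reporter units responding to endogenous factors.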

Experiment [9] is described as follows: ATG_RORE_CIS: Attagene CIS-FACTORIAL HepG2 Assay for human RAR-related Orphan Receptor Element (RORE) (AID 2282959). Particulars: HepG2 Attagene cis-factorial RORE reporter, mRNA; actives raise or lower the signal. In a few lines:
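RORE reporter transcripts reflecting endogenous factor activity were read after 24 h compound exposure of transfected HepG2 cells, using reverse transcription, PCR, fluorescent labelling and capillary electrophoresis sizing. Gain or loss fitted against DMSO.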

Experiment [10] can be described thus: ATG_TGFb_CIS: Attagene CIS-FACTORIAL HepG2 Assay for human Transforming Growth Factor (TGF) (AID 2282967). As to conditions: HepG2 Attagene CIS TGFb reporter, mRNA transcription; actives raise or lower the signal. In a few lines: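 HepG2 cells transiently transfected with cis-promoter-driven multiplexed reporter units; 24 h compound exposure. Reporter mRNA measured by RT-PCR, 6-FAM labeling, HpaI digestion and capillary electrophoresis; bidirectional fit versus DMSO baseline.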

Experiment [11] in a line: ATG_VDRE_CIS: Attagene CIS-FACTORIAL HepG2 Assay for human Vitamin D Receptor Element (VDRE) (AID 2282968). As to conditions: HepG2 VDRE cis-reporter transcription, actives raise or lower the signal. The essentials:
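Transfected HepG2 reporter cells, chemical treatment 24 h. RNA isolated, cDNA amplified with reporter-specific primers, products analysed by capillary electrophoresis. Endpoint fitted in both directions versus DMSO.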

Experiment [12] has as its target Transcriptional activator Myb (Homo sapiens) (UniProt P10242). Nature of the experiment: ATG_Myb_CIS: Attagene CIS-FACTORIAL HepG2 Assay for human Myeloblastosis (Myb) Proto-Oncogene Transcription Factor (AID 2282986). Particulars: HepG2 Attagene CIS-FACTORIAL Myb reporter transcription; actives raise or lower the signal. In a few lines:
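Reporter mRNA is quantified by RT-PCR and capillary electrophoresis 24 h after dosing HepG2 cells transfected with cis-regulated reporter units, which track endogenous transcription factor activity. Gain and loss of signal are fitted versus DMSO baseline.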

Experiment [13] concerns the target Nuclear respiratory factor 1 (Homo sapiens) (UniProt Q16656). Nature of the experiment: ATG_NRF1_CIS: Attagene CIS-FACTORIAL HepG2 Assay for human Nuclear Respiratory Factor 1 (NRF1) Orphan Gene (AID 2282987). Particulars: HepG2 NRF1 cis-element reporter, Attagene multiplex; actives raise or lower the signal. The essentials: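 Endogenous NRF1-driven reporter transcription in transfected HepG2 cells after 24 h treatment. Readout: RT-PCR products, 6-FAM labelled and resolved by capillary electrophoresis; changes fitted both directions relative to DMSO.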

The nature of experiment [14]: ATG_NFI_CIS: Attagene CIS-FACTORIAL HepG2 Assay for human Nuclear Factor I (NFI) (AID 2282989). As to conditions: HepG2 cis-regulatory reporter, NFI response element transcription; actives raise or lower the signal. In a few lines: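 HepG2 cells transiently transfected with cis-element-driven multiplexed reporter transcription units, dosed for 24 h. Reporter mRNA quantified by RT-PCR, fluorescent labelling, HpaI digestion and capillary electrophoresis; bidirectional fit versus DMSO baseline.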

For experiment [15], the target named is Myc proto-oncogene protein (Homo sapiens) (UniProt P01106). Briefly: ATG_Myc_CIS: Attagene CIS-FACTORIAL HepG2 Assay for human Myelocytomatosis (Myc) Proto-Oncogene Transcription Factor (AID 2282990). Particulars: HepG2, Attagene cis-reporter transcription factor activity; actives raise or lower the signal. In a few lines:
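DMSO-normalised, bidirectionally fitted reporter mRNA signal. HepG2 cells transfected with cis reporter constructs, treated 24 h; transcripts detected by RT-PCR, 6-FAM primer extension and CE.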

The target in experiment [16] is Cellular tumor antigen p53 (Homo sapiens) (UniProt P04637). Briefly: ATG_p53_CIS: Attagene CIS-FACTORIAL HepG2 Assay for human p53 Transcription Factor (AID 2282994). As to conditions: HepG2 p53 cis-element reporter, Attagene mRNA; actives raise or lower the signal. In a few lines:
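Endogenous p53 activity read in transiently transfected HepG2 from a cis-element-driven reporter transcript after 24 h exposure. RNA reverse-transcribed, PCR-amplified, fluorescently labelled and sized by capillary electrophoresis; gain or loss fitted against DMSO baseline.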

Experiment [17] shares this target. Nature of the experiment: TOX21_p53_BLA_p2_ratio: Tox21 HCT-116 p53 Agonism Beta-lactamase Assay, Ratio, Phase 2 (AID 2283592; active means hit-call score of the fitted dose curve at least 0.9, where 1 is the maximum). In a few lines: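 DMSO-normalized, positive-direction endpoint derived from the 460 nm/530 nm FRET ratio in HCT116 p53 beta-lactamase reporter cells exposed 16 h at 37C and loaded with CCF4-AM for 2 h.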
The target of experiment [18] is X-box-binding protein 1 (Homo sapiens) (UniProt P17861). Briefly: ATG_Xbp1_CIS: Attagene CIS-FACTORIAL HepG2 Assay for human X-box Binding Protein 1 (XBP1) (AID 2282972). As to conditions: HepG2 XBP1 cis-element reporter, Attagene multiplex; actives raise or lower the signal. In a few lines:
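Reporter transcripts were quantified by RT-PCR with fluorescent primer extension and capillary electrophoresis after 24 h chemical exposure. Cells: transiently transfected HepG2 carrying cis-regulated reporter constructs; data fitted bidirectionally relative to DMSO.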

In experiment [19] the target is Nuclear receptor subfamily 1 group I member 2 (Homo sapiens) (UniProt O75469). Nature of the experiment: ATG_PXR_TRANS: Attagene TRANS-FACTORIAL HepG2 Assay for human Pregnane X Receptor (PXR) (AID 2283008; active means hit-call score of the fitted dose curve at least 0.9, where 1 is the maximum). In a few lines:
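Transactivation by exogenous PXR–GAL4 fusion measured as reporter transcript induction after 24 h compound treatment of transfected human HepG2 cells. Read-out via RT-PCR and capillary electrophoresis of labelled fragments, fitted upward relative to DMSO.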

Experiment [20] can be described thus: ATG_XTT_Cytotoxicity: Cytotoxicity Assessment in the Attagene TRANS-FACTORIAL HepG2 Assay (AID 2283584; active means hit-call score of the fitted dose curve at least 0.9, where 1 is the maximum). In a few lines:
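24 h chemical exposure of reporter-transfected HepG2; XTT signal loss vs DMSO indicates cytotoxicity.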

Records with an inconclusive call do not appear. Activity calls are given as the source filed them. How the source made its calls, unless noted: active means hit-call score of the fitted dose curve at least 0.9, where 1 is the maximum; inactive means score below 0.9.

Chain of Nuclear receptor subfamily 1 group I member 2 (Homo sapiens) (O75469 whole entry, looked up, the tested form may be a part): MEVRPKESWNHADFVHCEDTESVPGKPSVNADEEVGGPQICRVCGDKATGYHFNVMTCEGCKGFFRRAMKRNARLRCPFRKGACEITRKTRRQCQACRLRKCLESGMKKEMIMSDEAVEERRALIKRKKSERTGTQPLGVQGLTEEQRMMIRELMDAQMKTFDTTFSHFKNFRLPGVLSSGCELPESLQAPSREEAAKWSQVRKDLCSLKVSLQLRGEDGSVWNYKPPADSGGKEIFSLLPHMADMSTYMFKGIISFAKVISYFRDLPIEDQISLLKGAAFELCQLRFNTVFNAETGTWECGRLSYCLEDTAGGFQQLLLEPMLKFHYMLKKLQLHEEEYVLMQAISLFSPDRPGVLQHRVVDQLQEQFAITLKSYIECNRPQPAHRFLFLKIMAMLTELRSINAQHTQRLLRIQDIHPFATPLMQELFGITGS
Chain of Hypoxia-inducible factor 1-alpha (Homo sapiens) (Q16665 whole entry, looked up): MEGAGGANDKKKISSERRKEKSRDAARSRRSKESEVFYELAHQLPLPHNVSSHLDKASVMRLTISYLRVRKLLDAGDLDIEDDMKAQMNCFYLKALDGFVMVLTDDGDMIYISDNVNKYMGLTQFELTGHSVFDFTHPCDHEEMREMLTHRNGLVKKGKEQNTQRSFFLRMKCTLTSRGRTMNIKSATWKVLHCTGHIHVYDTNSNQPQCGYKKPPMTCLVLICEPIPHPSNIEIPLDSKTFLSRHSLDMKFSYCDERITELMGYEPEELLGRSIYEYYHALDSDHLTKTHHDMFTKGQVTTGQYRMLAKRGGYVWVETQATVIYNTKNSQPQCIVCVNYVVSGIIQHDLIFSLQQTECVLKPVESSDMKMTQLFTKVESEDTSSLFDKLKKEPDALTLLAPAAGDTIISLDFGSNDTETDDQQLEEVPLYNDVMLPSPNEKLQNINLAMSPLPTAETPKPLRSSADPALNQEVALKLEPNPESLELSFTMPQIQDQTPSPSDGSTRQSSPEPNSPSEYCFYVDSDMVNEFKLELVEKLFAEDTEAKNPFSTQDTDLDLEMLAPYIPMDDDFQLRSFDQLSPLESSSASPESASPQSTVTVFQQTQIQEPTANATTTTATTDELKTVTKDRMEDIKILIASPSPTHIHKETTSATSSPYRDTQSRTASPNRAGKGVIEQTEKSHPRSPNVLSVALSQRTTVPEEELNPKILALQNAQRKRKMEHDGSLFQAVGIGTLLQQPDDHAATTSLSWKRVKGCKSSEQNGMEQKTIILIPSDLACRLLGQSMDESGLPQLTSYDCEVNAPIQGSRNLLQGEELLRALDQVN
Chain of Cellular tumor antigen p53 (Homo sapiens) (P04637 whole entry, looked up): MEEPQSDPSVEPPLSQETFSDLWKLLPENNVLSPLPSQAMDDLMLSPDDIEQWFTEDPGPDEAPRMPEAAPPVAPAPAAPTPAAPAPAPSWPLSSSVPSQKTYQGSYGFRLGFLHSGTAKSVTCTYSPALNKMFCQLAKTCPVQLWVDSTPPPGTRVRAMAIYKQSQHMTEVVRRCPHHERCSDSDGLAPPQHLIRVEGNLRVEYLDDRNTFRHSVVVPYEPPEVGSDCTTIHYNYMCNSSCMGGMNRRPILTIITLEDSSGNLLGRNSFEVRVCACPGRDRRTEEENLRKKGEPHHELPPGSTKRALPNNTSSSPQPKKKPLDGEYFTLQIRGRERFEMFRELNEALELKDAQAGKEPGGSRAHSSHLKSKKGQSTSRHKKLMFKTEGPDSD
Chain of Nuclear respiratory factor 1 (Homo sapiens) (Q16656 whole entry, looked up): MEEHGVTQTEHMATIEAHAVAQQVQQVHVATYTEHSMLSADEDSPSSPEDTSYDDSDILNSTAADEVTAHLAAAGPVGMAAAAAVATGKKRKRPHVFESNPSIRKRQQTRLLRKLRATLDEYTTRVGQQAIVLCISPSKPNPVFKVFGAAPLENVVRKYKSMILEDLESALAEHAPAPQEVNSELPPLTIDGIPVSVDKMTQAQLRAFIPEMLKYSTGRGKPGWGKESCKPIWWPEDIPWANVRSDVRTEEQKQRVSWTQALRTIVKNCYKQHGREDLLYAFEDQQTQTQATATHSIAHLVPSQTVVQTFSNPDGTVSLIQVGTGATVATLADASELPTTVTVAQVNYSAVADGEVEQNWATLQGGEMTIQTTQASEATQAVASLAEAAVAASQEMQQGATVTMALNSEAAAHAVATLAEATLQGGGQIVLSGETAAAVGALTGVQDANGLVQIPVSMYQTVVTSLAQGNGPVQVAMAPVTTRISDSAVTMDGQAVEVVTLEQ
Chain of Hepatocyte nuclear factor 3-beta (Homo sapiens) (Q9Y261 whole entry, looked up): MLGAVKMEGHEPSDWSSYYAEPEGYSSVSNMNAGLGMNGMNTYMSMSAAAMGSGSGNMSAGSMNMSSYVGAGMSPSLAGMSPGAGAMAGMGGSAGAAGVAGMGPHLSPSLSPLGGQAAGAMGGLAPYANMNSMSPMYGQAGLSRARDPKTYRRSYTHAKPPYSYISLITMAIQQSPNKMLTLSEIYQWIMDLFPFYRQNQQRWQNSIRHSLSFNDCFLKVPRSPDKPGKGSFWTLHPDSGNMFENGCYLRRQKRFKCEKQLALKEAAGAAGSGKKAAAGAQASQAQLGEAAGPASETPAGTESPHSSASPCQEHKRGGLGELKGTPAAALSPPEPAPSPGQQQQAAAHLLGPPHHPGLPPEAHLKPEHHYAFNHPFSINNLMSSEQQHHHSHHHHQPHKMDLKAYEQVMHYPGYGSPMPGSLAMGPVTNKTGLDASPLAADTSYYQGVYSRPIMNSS
Chain of X-box-binding protein 1 (Homo sapiens) (P17861 whole entry, looked up): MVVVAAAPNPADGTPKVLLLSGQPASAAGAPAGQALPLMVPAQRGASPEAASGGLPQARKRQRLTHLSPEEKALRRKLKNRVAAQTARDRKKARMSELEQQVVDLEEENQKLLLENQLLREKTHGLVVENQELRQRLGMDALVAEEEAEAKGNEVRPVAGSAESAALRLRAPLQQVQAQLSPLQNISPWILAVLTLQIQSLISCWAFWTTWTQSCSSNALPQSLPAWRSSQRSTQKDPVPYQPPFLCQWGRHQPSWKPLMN
Chain of Myc proto-oncogene protein (Homo sapiens) (P01106 whole entry, looked up): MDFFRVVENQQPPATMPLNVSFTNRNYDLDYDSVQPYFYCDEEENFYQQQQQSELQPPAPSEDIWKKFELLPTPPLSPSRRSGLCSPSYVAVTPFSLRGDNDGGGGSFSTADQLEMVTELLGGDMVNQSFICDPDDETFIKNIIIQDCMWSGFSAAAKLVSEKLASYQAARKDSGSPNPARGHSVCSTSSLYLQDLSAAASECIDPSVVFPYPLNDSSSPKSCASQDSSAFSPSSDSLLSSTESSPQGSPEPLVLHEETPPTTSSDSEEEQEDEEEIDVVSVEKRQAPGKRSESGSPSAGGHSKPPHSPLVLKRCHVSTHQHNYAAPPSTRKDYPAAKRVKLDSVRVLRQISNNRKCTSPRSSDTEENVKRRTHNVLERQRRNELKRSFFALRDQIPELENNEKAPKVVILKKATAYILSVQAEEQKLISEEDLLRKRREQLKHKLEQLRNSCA
Chain of Transcriptional activator Myb (Homo sapiens) (P10242 whole entry, looked up): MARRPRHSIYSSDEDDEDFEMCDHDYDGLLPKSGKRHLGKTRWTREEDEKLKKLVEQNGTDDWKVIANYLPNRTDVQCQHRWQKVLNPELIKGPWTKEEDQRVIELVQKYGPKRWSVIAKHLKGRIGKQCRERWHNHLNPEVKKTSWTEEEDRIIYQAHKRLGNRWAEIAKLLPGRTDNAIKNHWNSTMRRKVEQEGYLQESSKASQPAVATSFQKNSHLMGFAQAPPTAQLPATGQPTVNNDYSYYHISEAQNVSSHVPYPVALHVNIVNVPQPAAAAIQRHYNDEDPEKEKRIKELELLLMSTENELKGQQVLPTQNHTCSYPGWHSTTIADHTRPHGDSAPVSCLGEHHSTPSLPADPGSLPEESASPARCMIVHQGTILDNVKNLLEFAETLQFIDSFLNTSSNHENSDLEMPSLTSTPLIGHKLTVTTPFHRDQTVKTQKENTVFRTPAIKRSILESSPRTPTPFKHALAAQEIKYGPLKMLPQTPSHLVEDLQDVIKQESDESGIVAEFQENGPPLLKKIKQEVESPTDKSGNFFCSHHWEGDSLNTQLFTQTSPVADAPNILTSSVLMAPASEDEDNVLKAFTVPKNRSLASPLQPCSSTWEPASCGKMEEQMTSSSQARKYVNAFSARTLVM

As to `CCOC(=O)CC(=O)OCC`, the result in experiment [1], in experiment [2], in experiment [3], in experiment [4], in experiment [5] and in experiment [6] was inactive. In addition, the outcome in experiment [7], in [8], in experiment [9], in [10], in [11] and in experiment [12] was inactive. For the same compound, the compound was classed as inactive in experiment [13], in experiment [14], in experiment [15], in experiment [16] and in [17].

With `COC(=O)c1ccccc1`, the result in [1], in experiment [2], in experiment [3], in [4], in [5] and in experiment [6] was inactive. For the same compound, the compound was called inactive in experiment [7], in experiment [8], in experiment [9], in [11], in experiment [18] and in experiment [12]. Besides, the compound was classed as inactive in experiment [13], in [14], in experiment [16], in [19], in [20] and in [17]. Besides, in [10], the AC50 is 0.5 µM (active).

Regarding `Cc1cccnc1`, the compound was classed as inactive in experiment [1], in [2], in experiment [3], in [4], in [6] and in [7]. Besides, the compound was classed as inactive in experiment [8], in experiment [9], in experiment [10], in experiment [11], in experiment [18] and in [13]. For the same compound, the compound was classed as inactive in experiment [14], in experiment [15] and in [19]. Further, the AC50 in experiment [12] is 164 µM (active).

With `C[C@H]1C[C@H]2[C@@H]3CCC4=CC(=O)C=C[C@]4(C)[C@@]3(F)[C@@H](O)C[C@]2(C)[C@@]1(O)C(=O)CO`, the result in [1], in experiment [2], in [6], in [7], in experiment [9] and in [10] was inactive. The compound was called inactive in experiment [13], in experiment [14], in experiment [15], in experiment [20] and in experiment [17]. For the same compound, the AC50 in [18] is 158 µM (active); in experiment [12] it was 180 µM (active); in experiment [16], 39.4 µM (active); in [19], 0.685 µM (active).
